# Test results: the supplement of paper PMC10037445
# In all, about 2,900 compounds were measured (“NF-kB SEAP reporter activity, fold change vs agonist alone”: median about 0.99, highest 2% from about 2.6 on). Only a selection was taken, and the highest values are over-represented in it overall.
# How the values were obtained:
# RAW-Dual [1] = assay: NF-kB SEAP reporter activity, fold change vs agonist alone; cytotoxicity flag (confluency mask): not cytotoxic; higher = enhanced NF-kB activity
# In short: (§1)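 RAW-Dual macrophages were seeded in DMEM at 50,000 cells/well in 384-well plates, given 50 nL of library stock by pin tool, and given a PRR agonist 1 h later. Plates were held at 37 °C, 5% CO2 for 20 hours, after which supernatant was read for IRF by QuantiLuc luminescence and for NF-κB by QuantiBlue absorbance at 620 nm. Reporter activity is expressed as fold change over wells that received agonist alone. A well was called cytotoxic when IncuCyte confluency fell below 70% of agonist controls in both mask sets.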
# RAW-Dual [2] = assay: NF-kB SEAP reporter activity, fold change vs agonist alone; higher = enhanced NF-kB activity; conditions: cytotoxicity flag (confluency mask): not cytotoxic
# In short: as §1
# [3] = agonist: ODN 1826 (TLR9) 0.5 ug/mL
# [4] = agonist: Pam2CSK4 (TLR2/6) 0.1 ug/mL
# [5] = agonist: Pam3CSK4 (TLR2/1) 0.1 ug/mL
# [6] = library stock concentration (final ~1000-fold dilution): 10 mM, agonist: MPLA (TLR4) […]
# [7] = library stock concentration (final ~1000-fold dilution): 10 mM, agonist: Imiquimod (TLR7) […]
# [8] = library stock concentration (final ~1000-fold dilution): 10 mM water, agonist: Imiquimod (TLR7) […]
# [9] = library stock concentration (final ~1000-fold dilution): 10 mM water, agonist: MPLA (TLR4) […]
structure (smiles),measurement,setting,value
CC(C)C1=CC2=CCC3C(C)(C(=O)O)CCCC3(C)C2CC1 (configuration not stated) (library stock concentration (final ~1000-fold dilution): 10 mM),NF-kB SEAP reporter activity,RAW-Dual [1]; agonist: LPS (TLR4) 0.1 ug/mL,0.876
same,NF-kB SEAP reporter activity,RAW-Dual [1]; [3],0.965
same,NF-kB SEAP reporter activity,RAW-Dual [1]; [4],1.03
same,NF-kB SEAP reporter activity,RAW-Dual [1]; [5],0.83
CC(C)C1=CC2=CCC3C(C)(C(=O)O)CCCC3(C)C2CC1 (configuration not stated),NF-kB SEAP reporter activity,RAW-Dual [2]; [6],1.07
CC(C)CC(=O)NC(C(=O)NC(C(=O)NC(CC(C)C)C(O)CC(=O)NC(C)C(=O)NC(CC(C)C)C(O)CC(=O)O)C(C)C)C(C)C (configuration not stated) (library stock concentration (final ~1000-fold dilution): 10 mM),NF-kB SEAP reporter activity,RAW-Dual [1]; agonist: LPS (TLR4) 0.1 ug/mL,0.983
same,NF-kB SEAP reporter activity,RAW-Dual [1]; [3],0.596
same,NF-kB SEAP reporter activity,RAW-Dual [1]; [4],1
same,NF-kB SEAP reporter activity,RAW-Dual [1]; [5],0.967
CC(C)CC(=O)NC(C(=O)NC(C(=O)NC(CC(C)C)C(O)CC(=O)NC(C)C(=O)NC(CC(C)C)C(O)CC(=O)O)C(C)C)C(C)C (configuration not stated),NF-kB SEAP reporter activity,RAW-Dual [2]; [7],1.01
same,NF-kB SEAP reporter activity,RAW-Dual [2]; [6],1
CCOCc1nc2c(N)nc3ccccc3c2n1CC(C)(C)O,NF-kB SEAP reporter activity,"RAW-Dual [2]; library stock concentration (final ~1000-fold dilution): 3.2 mM, agonist: Imiquimod (TLR7) […]",1.27
same,NF-kB SEAP reporter activity,"RAW-Dual [2]; library stock concentration (final ~1000-fold dilution): 3.2 mM, agonist: MPLA (TLR4) […]",2.17
CCOCc1nc2c(N)nc3ccccc3c2n1CC(C)(C)O (library stock concentration (final ~1000-fold dilution): 3.2 mM),NF-kB SEAP reporter activity,RAW-Dual [1]; agonist: LPS (TLR4) 0.1 ug/mL,3.55
same,NF-kB SEAP reporter activity,RAW-Dual [1]; [3],1.69
same,NF-kB SEAP reporter activity,RAW-Dual [1]; [4],0.415
same,NF-kB SEAP reporter activity,RAW-Dual [1]; [5],0.673
CC(=O)NC1C(NC(=N)N)C=C(C(=O)O)OC1C(O)C(O)CO (configuration not stated),NF-kB SEAP reporter activity,RAW-Dual [2]; [8],0.917
same,NF-kB SEAP reporter activity,RAW-Dual [2]; [9],1.03
CC(=O)NC1C(NC(=N)N)C=C(C(=O)O)OC1C(O)C(O)CO (configuration not stated) (library stock concentration (final ~1000-fold dilution): 10 mM water),NF-kB SEAP reporter activity,RAW-Dual [1]; agonist: LPS (TLR4) 0.1 ug/mL,1.37
same,NF-kB SEAP reporter activity,RAW-Dual [1]; [3],1.17
same,NF-kB SEAP reporter activity,RAW-Dual [1]; [4],1.19
same,NF-kB SEAP reporter activity,RAW-Dual [1]; [5],1.07
O=c1cc(-c2cccc3c2Sc2ccccc2S3)oc(N2CCOCC2)c1,NF-kB SEAP reporter activity,RAW-Dual [2]; [7],1.04
same,NF-kB SEAP reporter activity,RAW-Dual [2]; [6],2.17
CC1CN(CC(=O)Nc2ccc3c(c2)Cc2cccc(-c4cc(=O)cc(N5CCOCC5)o4)c2S3)CC(C)O1 (configuration not stated) (library stock concentration (final ~1000-fold dilution): 10 mM),NF-kB SEAP reporter activity,RAW-Dual [1]; agonist: LPS (TLR4) 0.1 ug/mL,5.33
same,NF-kB SEAP reporter activity,RAW-Dual [1]; [3],0.922
same,NF-kB SEAP reporter activity,RAW-Dual [1]; [4],1.36
same,NF-kB SEAP reporter activity,RAW-Dual [1]; [5],1.99
O=c1cc(-c2cccc3c2Sc2ccccc2S3)oc(N2CCOCC2)c1 (library stock concentration (final ~1000-fold dilution): 10 mM),NF-kB SEAP reporter activity,RAW-Dual [1]; agonist: LPS (TLR4) 0.1 ug/mL,2.66
same,NF-kB SEAP reporter activity,RAW-Dual [1]; [3],0.715
same,NF-kB SEAP reporter activity,RAW-Dual [1]; [4],0.748
same,NF-kB SEAP reporter activity,RAW-Dual [1]; [5],0.948
CC1CN(CC(=O)Nc2ccc3c(c2)Cc2cccc(-c4cc(=O)cc(N5CCOCC5)o4)c2S3)CC(C)O1 (configuration not stated),NF-kB SEAP reporter activity,RAW-Dual [2]; [7],1.54
same,NF-kB SEAP reporter activity,RAW-Dual [2]; [6],2.82
CNC(=O)C(Cc1c[nH]c2ccccc12)NC(=O)C(CC(=O)NO)CC(C)C (configuration not stated) (library stock concentration (final ~1000-fold dilution): 10 mM),NF-kB SEAP reporter activity,RAW-Dual [1]; agonist: LPS (TLR4) 0.1 ug/mL,0.932
same,NF-kB SEAP reporter activity,RAW-Dual [1]; [3],0.999
same,NF-kB SEAP reporter activity,RAW-Dual [1]; [4],1.03
same,NF-kB SEAP reporter activity,RAW-Dual [1]; [5],1.01
CNC(=O)C(Cc1c[nH]c2ccccc12)NC(=O)C(CC(=O)NO)CC(C)C (configuration not stated),NF-kB SEAP reporter activity,RAW-Dual [2]; [7],1.04
same,NF-kB SEAP reporter activity,RAW-Dual [2]; [6],1.23
CN1C2CCCC1CC(NC(=O)c1nn(C)c3ccccc13)C2.Cl (configuration not stated) (library stock concentration (final ~1000-fold dilution): 10 mM water),NF-kB SEAP reporter activity,RAW-Dual [1]; agonist: LPS (TLR4) 0.1 ug/mL,1.2
same,NF-kB SEAP reporter activity,RAW-Dual [1]; [3],1.06
same,NF-kB SEAP reporter activity,RAW-Dual [1]; [4],1.04
same,NF-kB SEAP reporter activity,RAW-Dual [1]; [5],1.11
CN1C2CCCC1CC(NC(=O)c1nn(C)c3ccccc13)C2.Cl (configuration not stated),NF-kB SEAP reporter activity,RAW-Dual [2]; [8],0.874
same,NF-kB SEAP reporter activity,RAW-Dual [2]; [9],1
